Results: the supplement of paper PMC10849652
The full data set covers some 7,900 targets. This sample favours those with a hit. About 0.6% of all pairs of compound and target were hits.

Assays:
Experiment in all cases: log2 fold change, soluble protein after heating vs DMSO (PISA); higher = thermal stabilisation; K562 cells, 10 uM, 30 min; active = over 0.2 and 3.5 SD of the protein, either way, in both replicates (recomputed)
saracatinib = compound: CN1CCN(CCOc2cc(OC3CCOCC3)c3c(Nc4c(Cl)ccc5c4OCO5)ncnc3c2)CC1 [saracatinib]
In short: (§1)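 For each measurement, 10 μM compound was applied for 30 min to K562 cells at 2×10^6 cells/mL. Aliquots were heated for 3 min across 48°C-58°C, pooled, and extracted in PBS with 0.5% NP-40 at 4°C; the supernatant after 21,000xg for 90 min was soluble protein. This was quantified by TMTpro 16plex LC-MS/MS with channel sums equalised, and thermal stability was reported relative to control samples from duplicates, on a log2 fold-change scale.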

sotrastaurin = compound: CN1CCN(c2nc(C3=C(c4c[nH]c5ccccc45)C(=O)NC3=O)c3ccccc3n2)CC1 [sotrastaurin]
In short: as §1

alvocidib = compound: CN1CC[C@H](c2c(O)cc(O)c3c(=O)cc(-c4ccccc4Cl)oc23)[C@H](O)C1 [alvocidib]
In short: as §1

Tubastatin A = compound: CN1CCc2c(c3ccccc3n2Cc2ccc(C(=O)NO)cc2)C1 [Tubastatin A]
In short: as §1

[1] = compound: CNC(=O)C1=CC=CC=C1NC2=NC(=NC=C2Cl)NC3=C(C=C(C=C3)N4CCOCC4)OC
In short: as §1

defactinib = compound: CNC(=O)c1ccc(Nc2ncc(C(F)(F)F)c(NCc3nccnc3N(C)S(C)(=O)=O)n2)cc1 [defactinib]
In short: as §1

rucaparib = compound: CNCc1ccc(-c2[nH]c3cc(F)cc4c3c2CCNC4=O)cc1 [rucaparib]
In short: as §1

[2] = compound: CNc1nc(-c2ccc3c(N)n[nH]c3c2)cc(N2C[C@@H](C(=O)NC3CCCCC3)CC[C@H]2C)n1
In short: as §1

encorafenib = compound: COC(=O)N[C@@H](C)CNc1nccc(-c2cn(C(C)C)nc2-c2cc(Cl)cc(NS(C)(=O)=O)c2F)n1 [encorafenib]
In short: as §1

[3] = compound: COC(=O)[C@H](CCSC)NC(=O)C1=C(C=C(C=C1)NC[C@H](CS)N)C2=CC=CC=C2
In short: as §1

[4] = compound: COC1=CC=C(C=C1)CN2C=CC3=C2C=C(C=C3)C(=O)NO
In short: as §1

filanesib = compound: CON(C)C(=O)N1N=C(c2cc(F)ccc2F)S[C@@]1(CCCN)c1ccccc1 [filanesib]
In short: as §1

zotarolimus = compound: CO[C@H]1C[C@@H]2CC[C@@H](C)[C@@](O)(O2)C(=O)C(=O)N2CCCC[C@H]2C(=O)O[C@H]([C@H](C)C[C@@H]2CC[C@H](n3cnnn3)[C@H](OC)C2)CC(=O)[C@H](C)/C=C(\C)[C@@H](O)[C@@H](OC)C(=O)[C@H](C)C[C@H](C)/C=C/C=C/C=C/1C [zotarolimus]
In short: as §1

idasanutlin = compound: COc1cc(C(=O)O)ccc1NC(=O)[C@@H]1N[C@@H](CC(C)(C)C)[C@](C#N)(c2ccc(Cl)cc2F)[C@H]1c1cccc(Cl)c1F [idasanutlin]
In short: as §1

alisertib = compound: COc1cc(Nc2ncc3c(n2)-c2ccc(Cl)cc2C(c2c(F)cccc2OC)=NC3)ccc1C(=O)O [alisertib]
In short: as §1

[5] = compound: COc1cc2nc(-c3cc(F)ccc3O)nc(N[C@@H]3CNC[C@H]3C(C)(C)O)c2cc1OC
In short: as §1

gefitinib = compound: COc1cc2ncnc(Nc3ccc(F)c(Cl)c3)c2cc1OCCCN1CCOCC1 [gefitinib]
In short: as §1

[6] = compound: COc1cccc2cc(-c3nc([C@H]4CC[C@H](C(=O)O)CC4)n4ncnc(N)c34)[nH]c12
In short: as §1

lapatinib = compound: CS(=O)(=O)CCNCc1ccc(-c2ccc3ncnc(Nc4ccc(OCc5cccc(F)c5)c(Cl)c4)c3c2)o1 [lapatinib]
In short: as §1

pictilisib = compound: CS(=O)(=O)N1CCN(Cc2cc3nc(-c4cccc5[nH]ncc45)nc(N4CCOCC4)c3s2)CC1 [pictilisib]
In short: as §1

Measured: log2 fold change

PECAM1 (UniProt P16284)
inactive: saracatinib 0.062 | sotrastaurin 0.062 | alvocidib 0.005 | Tubastatin A 0.096 | [1] -0.076 | defactinib 0 | rucaparib 0 | [2] 0.003 | encorafenib -0.092 | [3] -0.007 | [4] 0.018 | filanesib 0.114 | zotarolimus -0.002 | idasanutlin -0.029 | alisertib -0.053 | [5] 0.025 | gefitinib 0.02 | [6] 0.063 | lapatinib -0.021 | pictilisib 0.12

PCBP2 isoform 3 (UniProt Q15366)
UniProt Q15366, sequence (Q15366 whole entry, looked up): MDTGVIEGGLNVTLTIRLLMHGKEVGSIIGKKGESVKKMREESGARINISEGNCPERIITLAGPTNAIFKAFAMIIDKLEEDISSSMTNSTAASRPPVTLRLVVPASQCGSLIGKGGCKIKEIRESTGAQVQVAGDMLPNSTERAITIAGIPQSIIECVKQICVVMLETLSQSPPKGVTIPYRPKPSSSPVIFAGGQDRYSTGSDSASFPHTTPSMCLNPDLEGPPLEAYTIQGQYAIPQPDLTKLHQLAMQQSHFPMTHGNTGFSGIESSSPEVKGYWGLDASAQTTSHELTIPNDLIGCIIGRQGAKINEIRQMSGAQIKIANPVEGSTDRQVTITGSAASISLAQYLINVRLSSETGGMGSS
inactive: saracatinib -0.023 | sotrastaurin -0.084 | alvocidib -0.148 | Tubastatin A 0.025 | [1] -0.032 | defactinib -0.187 | rucaparib 0.041 | [2] 0.013 | encorafenib 0.075 | [3] -0.058 | [4] 0.138 | filanesib -0.031 | zotarolimus 0.048 | idasanutlin -0.064 | alisertib 0.012 | [5] -0.092 | gefitinib 0.011 | [6] 0.002 | lapatinib 0.003 | pictilisib -0.013

PRKAB1 (UniProt Q9Y478)
UniProt Q9Y478, sequence (Q9Y478 whole entry, looked up): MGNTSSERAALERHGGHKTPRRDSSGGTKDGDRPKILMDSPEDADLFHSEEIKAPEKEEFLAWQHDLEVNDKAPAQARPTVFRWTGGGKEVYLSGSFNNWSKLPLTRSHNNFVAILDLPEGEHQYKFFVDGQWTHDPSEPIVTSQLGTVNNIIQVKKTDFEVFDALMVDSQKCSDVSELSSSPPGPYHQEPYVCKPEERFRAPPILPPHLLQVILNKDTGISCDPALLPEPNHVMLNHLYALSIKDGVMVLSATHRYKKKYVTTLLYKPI
inactive: saracatinib 0.077 | sotrastaurin 0 | alvocidib -0.041 | Tubastatin A 0.087 | [1] -0.117 | defactinib -0.037 | rucaparib 0.011 | [2] -0.02 | encorafenib 0.028 | [3] -0.021 | [4] 0.024 | filanesib -0.022 | zotarolimus 0.07 | idasanutlin -0.223 | alisertib -0.105 | [5] -0.034 | gefitinib -0.024 | [6] 0.05 | lapatinib -0.049 | pictilisib -0.063

PCGF2 (UniProt P35227)
UniProt P35227, sequence (P35227 whole entry, looked up): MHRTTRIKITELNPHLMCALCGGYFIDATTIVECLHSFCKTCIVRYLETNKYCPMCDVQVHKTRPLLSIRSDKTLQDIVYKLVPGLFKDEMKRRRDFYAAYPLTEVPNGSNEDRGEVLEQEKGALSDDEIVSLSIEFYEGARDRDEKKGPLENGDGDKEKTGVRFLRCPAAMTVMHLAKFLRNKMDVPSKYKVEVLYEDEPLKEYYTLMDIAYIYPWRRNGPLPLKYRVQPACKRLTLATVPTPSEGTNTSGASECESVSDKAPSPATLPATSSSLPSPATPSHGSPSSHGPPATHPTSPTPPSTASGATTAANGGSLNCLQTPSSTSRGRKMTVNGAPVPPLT
inactive: saracatinib -0.029 | sotrastaurin 0.04 | alvocidib -0.074 | Tubastatin A 0.039 | [1] -0.057 | defactinib -0.129 | rucaparib 0.024 | [2] 0.122 | encorafenib 0.071 | [3] 0.027 | [4] -0.039 | filanesib 0.055 | zotarolimus 0.03 | idasanutlin -0.008 | alisertib 0.036 | [5] 0.11 | gefitinib 0.021 | [6] 0.018 | lapatinib -0.058 | pictilisib -0.02

PSMD1 (UniProt Q99460)
UniProt Q99460, sequence (Q99460 whole entry, looked up): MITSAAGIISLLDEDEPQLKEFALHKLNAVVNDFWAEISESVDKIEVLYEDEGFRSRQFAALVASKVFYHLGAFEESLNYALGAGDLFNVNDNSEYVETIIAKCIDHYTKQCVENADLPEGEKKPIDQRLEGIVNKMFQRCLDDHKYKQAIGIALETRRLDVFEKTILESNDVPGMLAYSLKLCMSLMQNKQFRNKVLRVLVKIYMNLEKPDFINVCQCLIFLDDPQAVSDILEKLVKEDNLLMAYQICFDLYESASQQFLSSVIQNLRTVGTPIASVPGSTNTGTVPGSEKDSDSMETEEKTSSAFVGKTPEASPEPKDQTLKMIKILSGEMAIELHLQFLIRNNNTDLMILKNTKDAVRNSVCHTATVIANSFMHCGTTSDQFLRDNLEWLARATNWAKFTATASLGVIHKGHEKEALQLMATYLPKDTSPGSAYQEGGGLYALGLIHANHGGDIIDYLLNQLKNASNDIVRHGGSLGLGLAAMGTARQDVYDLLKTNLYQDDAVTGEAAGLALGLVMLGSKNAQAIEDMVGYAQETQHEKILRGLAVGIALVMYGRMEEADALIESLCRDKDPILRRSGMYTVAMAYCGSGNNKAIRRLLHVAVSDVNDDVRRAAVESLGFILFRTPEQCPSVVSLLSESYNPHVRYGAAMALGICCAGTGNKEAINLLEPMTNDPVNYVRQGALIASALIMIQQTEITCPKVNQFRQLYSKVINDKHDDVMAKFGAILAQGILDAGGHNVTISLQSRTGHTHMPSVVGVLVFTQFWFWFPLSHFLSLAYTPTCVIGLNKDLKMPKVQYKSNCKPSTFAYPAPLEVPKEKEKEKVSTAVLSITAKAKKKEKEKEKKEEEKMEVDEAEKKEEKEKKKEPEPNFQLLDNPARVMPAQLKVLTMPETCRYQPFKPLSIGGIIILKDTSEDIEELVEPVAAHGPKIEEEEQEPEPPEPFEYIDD
inactive: saracatinib -0.033 | sotrastaurin -0.064 | alvocidib 0.051 | Tubastatin A 0.016 | [1] 0 | defactinib 0.087 | rucaparib -0.003 | [2] 0.048 | encorafenib 0.062 | [3] 0.018 | [4] 0.009 | filanesib -0.002 | zotarolimus 0.011 | idasanutlin -0.005 | alisertib -0.126 | [5] -0.077 | gefitinib -0.046 | [6] -0.056 | lapatinib 0.069 | pictilisib -0.052

PEX7 (UniProt O00628)
inactive: saracatinib 0.045 | sotrastaurin 0.06 | alvocidib -0.023 | Tubastatin A 0.061 | [1] 0.005 | defactinib -0.005 | rucaparib -0.047 | [2] 0.03 | encorafenib -0.023 | [3] -0.039 | [4] 0.013 | filanesib -0.063 | zotarolimus 0.058 | idasanutlin -0.002 | alisertib -0.01 | [5] -0.09 | gefitinib -0.003 | [6] 0.072 | lapatinib -0.032 | pictilisib 0.055

PIP4K2C (UniProt Q8TBX8)
UniProt Q8TBX8, sequence (Q8TBX8 whole entry, looked up): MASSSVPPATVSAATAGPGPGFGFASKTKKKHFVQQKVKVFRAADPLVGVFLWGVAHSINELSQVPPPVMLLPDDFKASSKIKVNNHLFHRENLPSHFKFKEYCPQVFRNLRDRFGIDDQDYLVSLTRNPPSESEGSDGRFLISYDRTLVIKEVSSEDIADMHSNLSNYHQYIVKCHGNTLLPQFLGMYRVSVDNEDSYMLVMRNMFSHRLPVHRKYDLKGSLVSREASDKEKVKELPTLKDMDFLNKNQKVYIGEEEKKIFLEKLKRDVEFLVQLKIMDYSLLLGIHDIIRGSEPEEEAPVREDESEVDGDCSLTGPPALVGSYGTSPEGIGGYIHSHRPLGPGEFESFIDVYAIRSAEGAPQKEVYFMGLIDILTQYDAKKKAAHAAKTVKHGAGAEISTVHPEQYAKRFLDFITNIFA
active: [5] 0.866
inactive: saracatinib -0.049 | sotrastaurin -0.035 | alvocidib 0.54 | Tubastatin A 0.133 | [1] 0.371 | defactinib 0.527 | rucaparib 0.011 | [2] -0.042 | encorafenib 0.051 | [3] -0.113 | [4] 0.058 | filanesib -0.025 | zotarolimus -0.021 | idasanutlin -0.186 | alisertib -0.021 | gefitinib 0.115 | [6] 0.684 | lapatinib -0.043 | pictilisib 0.134

PDCD6 (UniProt O75340)
UniProt O75340, sequence (O75340 whole entry, looked up): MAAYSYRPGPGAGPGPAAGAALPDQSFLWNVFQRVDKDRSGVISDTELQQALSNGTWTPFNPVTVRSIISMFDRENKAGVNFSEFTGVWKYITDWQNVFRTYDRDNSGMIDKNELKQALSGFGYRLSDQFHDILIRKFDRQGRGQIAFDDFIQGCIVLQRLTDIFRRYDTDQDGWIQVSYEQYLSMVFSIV
inactive: saracatinib 0.038 | sotrastaurin -0.014 | alvocidib -0.003 | Tubastatin A 0.001 | [1] 0.026 | defactinib -0.017 | rucaparib -0.048 | [2] -0.153 | encorafenib 0.002 | [3] 0.004 | [4] -0.06 | filanesib -0.124 | zotarolimus -0.03 | idasanutlin -0.106 | alisertib 0.092 | [5] 0.047 | gefitinib -0.021 | [6] 0.013 | lapatinib -0.035 | pictilisib 0.038

QRICH1 (UniProt Q2TAL8)
inactive: saracatinib -0.019 | sotrastaurin -0.076 | alvocidib -0.127 | Tubastatin A 0.156 | [1] -0.036 | defactinib -0.271 | rucaparib -0.008 | [2] -0.004 | encorafenib 0.097 | [3] 0.169 | [4] 0.015 | filanesib 0.004 | zotarolimus -0.022 | idasanutlin -0.072 | alisertib 0.071 | [5] 0.08 | gefitinib 0.137 | [6] 0.032 | lapatinib 0.011

PPP2R5E (UniProt Q16537)
UniProt Q16537, sequence (Q16537 whole entry, looked up): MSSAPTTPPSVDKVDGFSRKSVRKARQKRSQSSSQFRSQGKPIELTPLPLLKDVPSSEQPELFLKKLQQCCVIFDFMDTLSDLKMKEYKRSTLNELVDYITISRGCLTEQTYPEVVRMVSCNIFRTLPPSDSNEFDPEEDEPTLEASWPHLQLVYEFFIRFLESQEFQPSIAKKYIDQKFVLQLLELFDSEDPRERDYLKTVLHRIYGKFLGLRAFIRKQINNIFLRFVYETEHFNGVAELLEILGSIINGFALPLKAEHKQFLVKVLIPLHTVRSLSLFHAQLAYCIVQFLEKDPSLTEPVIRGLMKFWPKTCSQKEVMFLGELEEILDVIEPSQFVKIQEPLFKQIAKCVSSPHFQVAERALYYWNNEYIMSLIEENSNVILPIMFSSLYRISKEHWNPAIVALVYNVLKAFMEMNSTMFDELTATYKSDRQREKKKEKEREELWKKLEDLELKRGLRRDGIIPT
inactive: saracatinib -0.077 | sotrastaurin 0.012 | alvocidib -0.069 | Tubastatin A 0.005 | [1] 0.083 | defactinib -0.025 | rucaparib -0.008 | [2] 0.074 | encorafenib 0.021 | [3] -0.017 | [4] -0.044 | filanesib -0.056 | zotarolimus -0.009 | idasanutlin -0.191 | alisertib -0.024 | [5] 0.205 | gefitinib 0.002 | [6] 0.033 | lapatinib -0.024 | pictilisib -0.118

PML (UniProt P29590)
UniProt P29590, sequence (P29590 whole entry, looked up): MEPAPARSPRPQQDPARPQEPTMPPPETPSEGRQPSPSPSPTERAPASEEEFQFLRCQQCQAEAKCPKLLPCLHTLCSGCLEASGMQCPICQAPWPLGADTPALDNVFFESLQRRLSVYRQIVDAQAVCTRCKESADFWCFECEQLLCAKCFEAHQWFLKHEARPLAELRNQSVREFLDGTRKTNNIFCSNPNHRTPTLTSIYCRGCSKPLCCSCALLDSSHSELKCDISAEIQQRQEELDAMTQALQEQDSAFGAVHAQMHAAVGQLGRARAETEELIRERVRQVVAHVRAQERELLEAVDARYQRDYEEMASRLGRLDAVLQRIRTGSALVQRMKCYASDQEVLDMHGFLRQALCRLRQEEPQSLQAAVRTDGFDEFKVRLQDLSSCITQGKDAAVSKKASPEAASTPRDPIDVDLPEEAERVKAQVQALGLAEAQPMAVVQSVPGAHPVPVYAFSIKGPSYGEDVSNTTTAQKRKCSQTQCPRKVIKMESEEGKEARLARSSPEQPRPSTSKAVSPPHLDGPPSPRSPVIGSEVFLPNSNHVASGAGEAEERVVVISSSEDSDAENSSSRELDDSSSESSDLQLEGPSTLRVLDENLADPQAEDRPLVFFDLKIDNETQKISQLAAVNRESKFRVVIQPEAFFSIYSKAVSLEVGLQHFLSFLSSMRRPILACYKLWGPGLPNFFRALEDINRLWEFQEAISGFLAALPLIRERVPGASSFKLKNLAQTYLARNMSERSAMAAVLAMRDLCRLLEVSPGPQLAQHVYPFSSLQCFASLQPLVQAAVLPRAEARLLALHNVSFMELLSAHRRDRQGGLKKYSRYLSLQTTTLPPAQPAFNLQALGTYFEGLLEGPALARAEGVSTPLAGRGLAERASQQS
inactive: saracatinib -0.001 | sotrastaurin -0.038 | alvocidib -0.005 | Tubastatin A -0.051 | [1] 0.024 | defactinib -0.053 | rucaparib -0.008 | [2] -0.031 | encorafenib 0.005 | [3] 0 | [4] -0.043 | filanesib 0.014 | zotarolimus 0.041 | idasanutlin 0.003 | alisertib -0.022 | [5] -0.026 | gefitinib -0.015 | [6] -0.081 | lapatinib 0.024 | pictilisib 0.119

PSMD8 (UniProt P48556)
inactive: saracatinib -0.039 | sotrastaurin -0.032 | alvocidib 0.135 | Tubastatin A 0.003 | [1] -0.009 | defactinib 0.1 | rucaparib 0.003 | [2] 0.028 | encorafenib 0.041 | [3] 0.043 | [4] -0.046 | filanesib 0.055 | zotarolimus -0.016 | idasanutlin 0.015 | alisertib -0.097 | [5] -0.038 | gefitinib -0.022 | [6] -0.061 | lapatinib 0.066 | pictilisib 0.097

POLR2C (UniProt P19387)
inactive: saracatinib -0.096 | sotrastaurin -0.015 | alvocidib 0.204 | Tubastatin A -0.049 | [1] -0.043 | defactinib 0.133 | rucaparib 0.059 | [2] 0.03 | encorafenib 0.002 | [3] -0.045 | [4] -0.04 | filanesib 0.034 | zotarolimus -0.012 | idasanutlin -0.074 | alisertib 0.013 | [5] -0.022 | gefitinib -0.045 | [6] 0.086 | lapatinib 0.099

POLR3K (UniProt Q9Y2Y1)
UniProt Q9Y2Y1, sequence (Q9Y2Y1 whole entry, looked up): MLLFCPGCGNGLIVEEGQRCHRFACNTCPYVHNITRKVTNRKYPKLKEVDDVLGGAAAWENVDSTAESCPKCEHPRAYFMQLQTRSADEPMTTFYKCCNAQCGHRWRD
inactive: saracatinib 0.052 | sotrastaurin -0.049 | alvocidib 0.038 | Tubastatin A 0.044 | [1] -0.035 | defactinib -0.086 | rucaparib 0.089 | [2] -0.098 | encorafenib -0.019 | [3] 0.015 | [4] -0.078 | filanesib -0.03 | zotarolimus -0.063 | idasanutlin 0.006 | alisertib -0.156 | [5] 0.01 | gefitinib -0.023 | [6] 0.044 | lapatinib 0.057 | pictilisib -0.04

PPP2R5C isoform 5 (UniProt Q13362)
UniProt Q13362, sequence (Q13362 whole entry, looked up): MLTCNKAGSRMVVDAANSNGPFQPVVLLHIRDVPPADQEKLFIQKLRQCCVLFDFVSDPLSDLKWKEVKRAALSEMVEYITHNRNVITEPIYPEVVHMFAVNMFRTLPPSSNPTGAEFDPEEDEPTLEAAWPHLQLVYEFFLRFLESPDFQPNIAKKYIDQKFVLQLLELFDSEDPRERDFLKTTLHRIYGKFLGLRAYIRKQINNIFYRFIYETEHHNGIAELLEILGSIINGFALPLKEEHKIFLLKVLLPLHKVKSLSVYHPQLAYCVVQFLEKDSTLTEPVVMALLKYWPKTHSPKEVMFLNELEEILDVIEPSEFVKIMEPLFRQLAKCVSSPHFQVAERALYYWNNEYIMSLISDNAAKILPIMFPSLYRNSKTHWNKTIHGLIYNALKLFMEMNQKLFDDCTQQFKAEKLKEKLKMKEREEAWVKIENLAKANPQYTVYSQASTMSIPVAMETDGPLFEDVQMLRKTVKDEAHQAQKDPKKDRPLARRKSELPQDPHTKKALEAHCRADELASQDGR
inactive: saracatinib 0.007 | sotrastaurin -0.018 | alvocidib -0.045 | Tubastatin A 0.014 | [1] -0.02 | defactinib -0.044 | rucaparib -0.019 | [2] 0.023 | encorafenib 0.126 | [3] -0.042 | [4] 0.022 | filanesib -0.126 | zotarolimus 0.031 | idasanutlin -0.137 | alisertib -0.11 | [5] 0.082 | gefitinib -0.018 | [6] -0.012 | lapatinib 0 | pictilisib 0.111

PDCD2L (UniProt Q9BRP1)
UniProt Q9BRP1, sequence (Q9BRP1 whole entry, looked up): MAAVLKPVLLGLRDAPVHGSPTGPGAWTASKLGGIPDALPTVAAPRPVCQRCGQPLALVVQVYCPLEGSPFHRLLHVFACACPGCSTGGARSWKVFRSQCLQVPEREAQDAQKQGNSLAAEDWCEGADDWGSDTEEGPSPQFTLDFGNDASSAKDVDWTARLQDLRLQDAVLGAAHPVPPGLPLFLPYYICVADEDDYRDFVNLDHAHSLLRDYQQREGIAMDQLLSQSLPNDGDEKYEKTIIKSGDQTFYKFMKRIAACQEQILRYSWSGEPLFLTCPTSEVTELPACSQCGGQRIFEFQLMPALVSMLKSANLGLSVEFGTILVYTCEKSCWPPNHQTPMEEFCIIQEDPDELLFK
inactive: saracatinib -0.072 | sotrastaurin -0.148 | alvocidib -0.077 | Tubastatin A 0.048 | [1] 0 | defactinib -0.068 | rucaparib 0.038 | [2] -0.031 | encorafenib 0.127 | [3] -0.007 | [4] 0.085 | filanesib 0.014 | zotarolimus -0.033 | idasanutlin -0.031 | alisertib -0.033 | [5] 0 | gefitinib -0.09 | [6] -0.018 | lapatinib -0.048 | pictilisib -0.062
